Hit rate of the full screen: of about 5,500 compounds, about 2,000 (36%) were called active. Not shown: some 18% with an inconclusive outcome. No stated cut-off is given here; in the data, active means normalized growth mostly below about 0.91 (no sharp cut-off); inconclusive means no clear call, values can overlap the other calls; inactive means mostly above about 0.92. The list shows a part of the results.
Assay: chemical genetic growth profiling, strain panel (AID 1159580);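 further: tested at 20 µM; growth read once vehicle control cultures reached saturation at 30 °C; 1 = growth at the plate median or of vehicle wells; lower values mean less growth of the strain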
Details: S. cerevisiae deletion strains, growth OD

Measured: normalized growth

C=CCc1ccc(OC)cc1
inactive: locus YAL021C, strain ccr4, active compounds read low 0.982 | locus YAL026C, strain drs2, active compounds read low 1.03 | locus YAL030W, strain snc1, active compounds read low 1 | locus YBL061C, strain skt5, active compounds read low 1.01 | locus YBR009C, strain hhf1, active compounds read low 1.01 | locus YBR023C, strain chs3, active compounds read low 1.01 | locus YBR171W, strain sec66, active compounds read low 1.01 | locus YBR231C, strain swc5, active compounds read low 1.02 | locus YBR279W, strain paf1, active compounds read low 0.995 | locus YCL011C, strain gbp2, active compounds read low 0.988 | locus YCL016C, strain dcc1, active compounds read low 1 | locus YCL069W, strain vba3, active compounds read low 0.999 | locus YCR088W, strain abp1, active compounds read low 1.01 | locus YDL005C, strain med2, active compounds read low 1.02 | locus YDL040C, strain nat1, active compounds read low 0.999 | locus YDR001C, strain nth1, active compounds read low 1 | locus YDR069C, strain doa4, active compounds read low 1.01 | locus YDR137W, strain rgp1, active compounds read low 0.994 | locus YDR159W, strain sac3, active compounds read low 1.06 | locus YDR195W, strain ref2 1 | locus YDR297W, strain sur2, active compounds read low 1.04 | locus YDR334W, strain swr1, active compounds read low 1.01 | locus YDR335W, strain msn5, active compounds read low 0.996 | locus YDR392W, strain spt3, active compounds read low 0.919 | locus YEL003W, strain gim4, active compounds read low 1.01 | locus YEL037C, strain rad23, active compounds read low 1.01 | locus YEL061C, strain CIN8 (second series), active compounds read low 0.995 | locus YER015W, strain faa2, active compounds read low 1.01 | locus YER016W, strain bim1, active compounds read low 1.01 | locus YER111C, strain swi4, active compounds read low 1 | locus YER155C, strain BEM2 (second series), active compounds read low 1.04 | locus YFR010W, strain ubp6, active compounds read low 1.03 | locus YGL167C, strain pmr1, active compounds read low 1.01 | locus YGL173C, strain kem1, active compounds read low 1.03 | locus YGL227W, strain vid30, active compounds read low 1.01 | locus YGL240W, strain doc1, active compounds read low 1.02 | locus YGL253W, strain hxk2, active compounds read low 1.02 | locus YHR013C, strain ard1, active compounds read low 1.01 | locus YHR027C, strain rpn1, active compounds read low 1.01 | locus YHR030C, strain SLT2, active compounds read low 1 | locus YHR079C, strain IRE1, active compounds read low 0.989 | locus YHR142W, strain chs7, active compounds read low 0.992 | locus YJL092W, strain hpr5, active compounds read low 1.01 | locus YJL095W, strain BCK1 (second series), active compounds read low 1.01 | locus YJL095W, strain BCK1, active compounds read low 0.995 | locus YJL115W, strain asf1, active compounds read low 1.01 | locus YJL129C, strain trk1, active compounds read low 1.03 | locus YJL154C, strain vps35, active compounds read low 1 | locus YJL164C, strain tpk1, active compounds read low 0.98 | locus YJL166W, strain qcr8, active compounds read low 1.01 | locus YJL187C, strain SWE1, active compounds read low 0.997 | locus YJR066W, strain TOR1, active compounds read low 0.939 | locus YKL160W, strain elf1, active compounds read low 0.979 | locus YKR026C, strain gcn3, active compounds read low 1.01 | locus YKR091W, strain srl3, active compounds read low 1 | locus YLL001W, strain dnm1, active compounds read low 0.996 | locus YLL026W, active compounds read low 1.02 | locus YLL041C, strain sdh2, active compounds read low 1 | locus YLR027C, strain aat2, active compounds read low 1.02 | locus YLR113W, strain HOG1, active compounds read low 0.992 | locus YLR221C, strain rsa3, active compounds read low 1.03 | locus YLR258W, strain gsy2, active compounds read low 0.999 | locus YLR262C, strain YPT6 (second series), active compounds read low 0.992 | locus YLR320W, strain mms22, active compounds read low 1.03 | locus YLR342W, strain FKS1, active compounds read low 1.01 | locus YLR357W, strain rsc2, active compounds read low 1.01 | locus YLR370C, strain arc18, active compounds read low 0.995 | locus YLR384C, strain iki3, active compounds read low 1.01 | locus YML120C, strain ndi1, active compounds read low 0.986 | locus YMR058W, strain fet3, active compounds read low 1.02 | locus YMR125W, strain sto1, active compounds read low 0.967 | locus YMR129W, active compounds read low 1.02 | locus YMR205C, strain PFK2, active compounds read low 0.999 | locus YMR231W, strain pep5, active compounds read low 1.01 | locus YNL071W, strain lat1, active compounds read low 0.991 | locus YNL183C, strain NPR1, active compounds read low 0.909 | locus YNL209W, strain ssb2, active compounds read low 0.992 | locus YNL248C, strain rpa49, active compounds read low 0.952 | locus YNL322C, strain KRE1 (second series), active compounds read low 1 | locus YNR049C, strain mso1, active compounds read low 1 | locus YOR001W, strain rrp6, active compounds read low 1.02 | locus YOR070C, strain gyp1, active compounds read low 1.02 | locus YOR080W, strain dia2, active compounds read low 1.02 | locus YOR083W, strain WHI5, active compounds read low 0.974 | locus YOR106W, strain vam3, active compounds read low 0.988 | locus YOR231W, strain MKK1, active compounds read low 1 | locus YOR265W, strain rbl2, active compounds read low 1 | locus YOR270C, strain vph1, active compounds read low 1.04 | locus YOR290C, strain snf2, active compounds read low 0.956 | locus YPL051W, strain arl3, active compounds read low 1.01 | locus YPL078C, strain atp4, active compounds read low 0.96 | locus YPL106C, strain sse1, active compounds read low 1 | locus YPL240C, strain hsp82, active compounds read low 1.02 | locus YPL256C, strain CLN2, active compounds read low 1
